Source: PubChem BioAssay (National Center for Advancing Translational Sciences (NCATS))
SW480 rerep = DNA re-replication induction in SW480 cells; SW480 DNA re-replication, Hoechst DNA content imaging, 48 h; Potency, µM (top dose mostly 46.1 µM), actives largely listed as activators; hit rate 1.8% among 340,000; AID 624297; also: nearly all actives have a fitted effect of over 55% in size
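Quantitative HTS format with DMSO vehicle controls; 48 hr drug incubation at 37 C, then 40 min Hoechst staining and scanning imager measurement at 405 nm excitation.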
KB-V1 cytotox = kills drug-selected multidrug resistant KB-V1 cells; KB-V1 MDR cells viability, CellTiter-Glo, 72 h; Potency, µM (doses to about 46.1 µM), actives largely listed as cytotoxic; hit rate 3.4% among 400,000; AID 1347076; also: nearly all actives have a fitted effect of over 60% in size
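KB-V1, DMEM (no phenol red) + 10% FBS; cpd pin-transferred, titration series; 72 h, 37 degrees C; CellTiter-Glo, luminescence. Data normalized, curve-fit.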
KB-3-1 cytotox = kills parental KB-3-1 adenocarcinoma cells; KB-3-1 viability, CellTiter-Glo ATP luminescence, 72 h; Potency, µM (series often up to 46.1 µM), actives largely listed as cytotoxic; hit rate 1.4% among 400,000; AID 1347075; also: nearly all actives have a fitted effect of over 60% in size
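Multi-concentration cytotoxicity screen in KB-3-1 cells grown in DMEM lacking phenol red with 10% FBS. After 72 h at 37 °C with compound, ATP-dependent luminescence was recorded.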
MCF10A rereplic = inducers of DNA re-replication in MCF 10A breast cells. MCF 10A DNA re-replication, Hoechst nuclear intensity, 48 h. Potency, µM (highest dose often 46.1 µM), hits mostly activators. hit rate 2.9% among 350,000; also: nearly all actives have a fitted effect of over 50% in size
HT1080 IDH1KD tx = HT-1080 IDH1 knockdown cell toxicity (counter line). HT-1080 IDH1 knockdown viability, ATP luminescence, 48 h. hit rate 2% among 360,000. Potency, µM (doses to about 46.1 µM), usual class: cytotoxic
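IDH1KD HT-1080 cells, 750/well, RPMI + 5% FBS; compound pinned after 2 h settling; 48 h, 37 °C; CellTiter-Glo luminescence; % activity normalised to DMSO and no-cell wells; curves fitted, classed by r2 and efficacy.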
HT1080-NT tox = kills 2HG-producing HT-1080-NT fibrosarcoma cells; HT-1080-NT fibrosarcoma viability, CellTiter-Glo ATP luminescence, 48 h; Potency, µM (doses to about 46.1 µM), actives largely listed as cytotoxic; hit rate 1.6% among 360,000; AID 686970;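 also: NT is the 2HG producing partner of a matched IDH1 knockdown line; nearly all actives have a fitted effect of over 55% in size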
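HT-1080-NT fibrosarcoma cells (2HG-overproducing), 750 cells/well in RPMI with 5% FBS, dosed after 2 h and incubated 48 h at 37C. CellTiter-Glo luminescence normalized to DMSO and no-cell wells; concentration-response curves fitted and classed.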
Hits are given with their value; - = inactive; ? = inconclusive; . = no result shown; [ ] = another dose, or the depositor's remark. Sampled rows, rich in hits. Any-hit rate of the full collection: about 7.9%. Calls follow the shape of the dose curve; as a rule, active = well fitted curve in the direction sought with a large enough effect; inconclusive = small, poorly fitted or top-dose-only effect, or another doubt; inactive = no such curve, though single readings can be large; an effect the other way counts as inactive or inconclusive.

SMILES	SW480 rerep	KB-V1 cytotox	KB-3-1 cytotox	MCF10A rereplic	HT1080 IDH1KD tx	HT1080-NT tox
CCN(c1ccccc1)S(=O)(=O)c1ccc(C(=O)Nc2nnc(-c3ccco3)o2)cc1	23µM	-	-	-	?	?
Cc1ccc(NC(=O)c2ccc(-n3cncn3)c([N+](=O)[O-])c2)cc1F	-	-	-	-	-	-
CCOc1ccc(/C=C/C2=NNC(=O)CC2)cc1	-	1.8µM	-	-	-	-
C[n+]1c(/C=C/c2ccc(F)cc2)ccc2ccccc21	.	-	?	.	.	.
Cc1ccc(S(=O)(=O)Nc2ncnc3sc(C)c(C)c23)cc1	-	3.7µM	?	?	-	-
COc1ccc(Cl)cc1NC(=O)Cn1c(=O)n(Cc2cccs2)c(=O)c2cccnc21	.	-	-	.	.	.
Oc1ccc(/C=N/NC(=S)N/N=C/c2ccc(O)cc2)cc1	-	-	-	?	?	?
N#Cc1c(N)n(-c2ccc(C(=O)O)cc2)c2nc3ccccc3nc12	?	-	-	18µM	-	-
O=C1NC(=S)SC1=Cc1ccccc1Br	-	-	?	15µM	?	?
COc1cccc(-c2c(-c3ccccc3OC)ncn2Cc2cccc(-c3ccccc3)c2)c1	.	13µM	?	.	?	?
CCOC(=O)C(=O)c1csc(NC(=O)CCSc2ccc(C)cc2)n1	-	-	-	0.58µM	-	-
O=c1cc(O)c2c(=O)n(-c3ccccc3)c3c(c2o1)CCCCCC3	-	5.2µM	-	?	-	-
Cc1cc(C)c2c(N)c(C(=O)Nc3ccccc3Cl)sc2n1	?	-	-	12µM	?	?
CCCc1cnc(Nc2nc(C(N)Cc3ccc(OC)cc3)cs2)nc1 (centres undefined)	.	?	?	.	?	21µM
CCOC(=O)C(=O)NNc1ccccc1C	-	-	-	?	-	-
CCC(=O)N1CCc2cc(Br)cc(S(=O)(=O)NCCc3ccccc3)c21	.	-	-	.	.	.
Cc1cc(N2C(=O)C3C4c5ccccc5C(c5ccccc54)C3C2=O)no1 (centres undefined)	-	8.2µM	-	?	-	-
O=C(CSc1ccc2c(c1)OCCO2)NCCN1C(=O)CSC1=O	-	?	-	-	-	-
CC(=O)C1(O)Cc2c(O)c3c(c(O)c2C(OC2CC(N)C(O)C(C)O2)C1)C(=O)c1c(O)cccc1C3=O (centres undefined)	?	?	0.581µM	-	.	.
CN1CCN(c2ccccc2NC(=O)c2ccc([N+](=O)[O-])o2)CC1	2.3µM	.	.	15µM	-	-
COc1ccc(C(CNC(=O)COc2ccccc2C)N2CCOCC2)cc1 (centres undefined)	-	18.4µM	-	-	-	-
CSCCC(NS(=O)(=O)c1cccs1)C(=O)NCc1ccc(C)cc1 (centres undefined)	0.16µM	?	-	-	-	-
C[C@@H]1CN([C@@H](C)CO)C(=O)CCCn2nncc2CO[C@@H]1CN(C)S(=O)(=O)c1ccccc1	.	-	-	.	-	-
CC(=O)Nc1cccc(C(=O)/C=C/c2ccc(F)cc2)c1	?	?	-	9.2µM	12µM	-
COc1cccc(NC(C(=O)Nc2cccc(C(C)=O)c2)c2ccccc2)c1 (centres undefined)	-	?	-	-	-	-
SMILES	SW480 rerep	KB-V1 cytotox	KB-3-1 cytotox	MCF10A rereplic	HT1080 IDH1KD tx	HT1080-NT tox
Cc1ccc(S(=O)(=O)NNC(=O)c2ccc(O)cc2)cc1	-	-	-	-	-	-
COc1ccc(C(=O)NCCNc2nc3c(C)cccc3cc2C#N)cc1OC	2.59µM	-	?	0.581µM	-	-
COC(CNC(=O)c1ccc2c(c1)nc(C)n2-c1cccc(C)c1)OC	-	-	-	-	-	-
c1ccc(-c2nc(-c3ccccn3)no2)cc1	-	16µM	9.2µM	?	10µM	13µM
CCC(=O)N1CCCc2cc(S(=O)(=O)N3CCC(C(=O)Nc4ccc(C#N)cc4)CC3)ccc21	.	-	-	.	.	.
CC(=O)N1CCCc2cc(S(=O)(=O)N3CCCC(C(=O)NC(C)C)C3)ccc21 (centres undefined)	.	-	-	.	.	.
